# Out of some 330,000 compounds screened, about 1,500 (0.45%) were called active. No stated cut-off is given here; in the data, active means inhibition above about 45% (passing the limit was not always enough); inconclusive means no clear call, values can overlap the other calls. The sample as a whole holds a higher share of actives than the screen did.
# Target: Ubiquitin-conjugating enzyme E2 N (Homo sapiens) (UniProt P61088)
# Assay: blockers of UBC13 ubiquitin chain synthesis – biochemical, TR-FRET, uHTS, primary screen (AID 485273)
# Conditions: UBC13 polyubiquitin chain formation, at 20 µM, hits give high values
# Chain of Ubiquitin-conjugating enzyme E2 N (Homo sapiens) (P61088 whole entry, looked up): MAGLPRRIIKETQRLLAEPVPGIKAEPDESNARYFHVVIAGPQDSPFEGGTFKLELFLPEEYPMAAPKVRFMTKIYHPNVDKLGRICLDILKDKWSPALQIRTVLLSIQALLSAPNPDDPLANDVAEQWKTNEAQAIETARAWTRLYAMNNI
row,SMILES,inhibition
1,Cc1nn(CCCC(=O)NCc2ccccc2Cl)c(=O)c2nccn12,-2.4% (inactive)
2,O=c1cc(CO)oc(C(Nc2cccc([N+](=O)[O-])c2)c2ccccn2)c1O (stereo unspecified),94.8% (active)
3,O=C(NCC(=O)N(Cc1cccs1)C(C(=O)NC1CCCCC1)c1ccco1)c1cccs1 (stereo unspecified),-5.1% (inactive)
4,c1ccc(-n2nnnc2-c2cccnc2)cc1,16.1% (inactive)
5,O=C(CCN1C(=O)C2CCCCC2C1=O)Nc1ccc(OC(F)F)cc1 (stereo unspecified),1.3% (inactive)
6,CC(C)(C)c1ccc(S(=O)(=O)N2CCN(C(=O)c3ccc4c(c3)C(=O)N(Cc3ccncc3)C4=O)CC2)cc1,6.4% (inactive)
7,CCCNC(=O)NC(=O)COC(=O)CC(NC(N)=O)c1ccc(Cl)cc1 (stereo unspecified),1% (inactive)
8,CCOC(=O)c1ccc(NC(=O)c2nc[nH]c2C(=O)NCc2ccccc2)cc1,65% (active)
9,CCN(CC)CCN(C(=O)c1cccc([N+](=O)[O-])c1)c1nc2ccc(OC)cc2s1,-0.4% (inactive)
10,O=C(N/N=C/c1ccccn1)c1ccc(S(=O)(=O)N2CCCCCC2)cc1,-2.2% (inactive)
11,CCCC(=O)N(CCN1CCOCC1)c1nc2ccc(OCC)cc2s1,-2.6% (inactive)
12,CC(=O)c1ccc(S(=O)(=O)Nc2ccc(C(=O)NCC(c3ccccc3)N(C)C)cc2)cc1 (stereo unspecified),1.5% (inactive)
13,CC(=O)c1cccc(NC(=O)C2CCCN2S(=O)(=O)c2cccc3nsnc23)c1 (stereo unspecified),-4.7% (inactive)
14,Cc1ccc2c(c1)N(CC(=O)N1CCC(O)CC1)C(=O)CO2,-0.3% (inactive)
15,CN(C)CCN(C(=O)CN1C(=O)c2ccccc2C1=O)c1nc2cc3c(cc2s1)OCCO3,6.7% (inactive)
16,O=C(Nc1ccon1)c1nc[nH]c1C(=O)NCc1ccccc1,-4.8% (inactive)
17,CCCCCn1c(=O)c(C(=O)OCC)c(Cl)c2ccccc21,5.7% (inactive)
18,COc1ccc2c(CC(=O)NNC(=O)c3ccccc3F)coc2c1,7.9% (inactive)
19,CCOCCCNC(=O)C(=O)NCCCOCC,-2.5% (inactive)
20,CCN(CC)S(=O)(=O)c1cc(C(=O)Nc2ccccn2)ccc1C,-8.9% (inactive)
21,O=C(c1ccccc1)N1CCN(C(=O)c2cc3nc(-c4ccccc4)cc(C(F)(F)F)n3n2)CC1,2.2% (inactive)

row,SMILES,inhibition
1,N#Cc1c(-c2ccc(Cl)cc2)c2c([nH]c1=S)CCCC2,47.4% (active)
2,Cc1ccc(C(C(=O)NCC2CCCO2)N(C(=O)c2snc(C(N)=O)c2N)c2ccc(C(C)C)cc2)o1 (stereo unspecified),45.7% (active)
3,O=C(NCC(=O)N(c1ccccc1)C(C(=O)NCC1CCCO1)c1ccccc1)c1cccs1 (stereo unspecified),-2.5% (inactive)
4,Cc1ccc(NC2=C(Cl)C(=O)OC2OC(=O)c2ccccc2C)cc1 (stereo unspecified),53.9% (active)
5,CN(C)CCNC(=O)/C(=C/c1cccc([N+](=O)[O-])c1)NC(=O)c1ccccc1,11.7% (inactive)
6,COc1ccccc1C(=O)Nc1ccc(Nc2ccccc2)cc1,7.8% (inactive)
7,CCOc1cc(C(C(=O)NCC2CCCO2)N(C(=O)Cn2nnc3ccccc32)c2cccc(OC)c2)ccc1O (stereo unspecified),4% (inactive)
8,CCn1cc(C(=O)NCC(=O)NC(C)(C)CO)c(=O)c2cc3c(cc21)OCO3,3.5% (inactive)
9,C#CCOCCOCCOCCNc1nc(N2CCN(C(=O)[C@H](CCC(=O)O)n3cc(C(N)CO)nn3)CC2)nc(N2CCN(C(=O)[C@H](CCCCN)n3cc(C(N)CC(C)C)nn3)CC2)n1 (stereo partly specified),-3.6% (inactive)
10,CCCc1cc(=S)n2c([nH]c3ccccc32)c1C#N,-11.8% (inactive)
11,CCOc1ccc(Nc2nc(Cc3nnc(SCC(=O)c4ccc(C)cc4)o3)cs2)cc1,1.3% (inactive)
12,CCOC(=O)c1[nH]cnc1C(=O)Nc1ccccc1C,-4.7% (inactive)
13,CCn1ccnc1CN1CCCC(C(=O)c2ccc3c4c(cccc24)CC3)C1 (stereo unspecified),19.1% (inactive)
14,CCOC(=O)C1CCN(Cc2coc3ccc(Cl)cc3c2=O)CC1,-15.5% (inactive)
15,Cn1cc(S(=O)(=O)Nc2ccc(Cl)cc2Cl)c(=O)n(C)c1=O,-9.5% (inactive)
16,CCOc1ccc(N(CC(=O)NCCc2ccc(OC)cc2)S(C)(=O)=O)cc1,3.8% (inactive)
17,Cc1cc([N+](=O)[O-])c(NC2CCCCC2)c([N+](=O)[O-])c1,-28.1% (inactive)
18,CCCN1CCN(C(=O)CCCNC(=O)c2ccc(Cl)cc2)CC1,-6.8% (inactive)
19,Cc1cccc(NC(=O)c2cccc(S(=O)(=O)N3CCCC3)c2)n1,2.6% (inactive)
20,CN(C(=O)CN(CCO)CC(=O)N(C)C(C)(C)Cc1ccccc1)C(C)(C)Cc1ccccc1,57.3% (active)
21,C#CCOCCOCCOCCNc1nc(N2CCN(C(=O)[C@H](CO)n3cc([C@@H](N)C(C)C)nn3)CC2)nc(N2CCN(C(=O)[C@H](CCC(=O)O)n3cc([C@@H](N)[C@H](C)CC)nn3)CC2)n1,8.2% (inactive)

row,SMILES,inhibition
1,CCN(CC)C(=O)CC(c1ccc2c(c1)OCO2)c1c(OC)cc(OC)c2c(-c3ccccc3)cc(=O)oc12 (stereo unspecified),8.8% (inactive)
2,CCCCOCCCNC(=O)c1ccccc1OCC,1.4% (inactive)
3,CC(C)(C)CN1C(=O)C(=O)NC[C@H]1Cc1cccc2ccccc12,4% (inactive)
4,COc1ccccc1C(=O)N1C(CC(=O)Nc2ccccc2C)C(=O)NC2CCCCC21 (stereo unspecified),-2.3% (inactive)
5,COc1ccccc1C(=O)N(C1=NC(C)CS1)c1ccc(Cl)cc1 (stereo unspecified),1.5% (inactive)
6,Cc1ccc(C(=O)N/C(=C/c2ccc(-c3cccc([N+](=O)[O-])c3)o2)C(=O)NCCCN(C)C)cc1,57% (active)
7,Cc1nc(N2CCOCC2)c2c(C)c(C(=O)Nc3ccc(C(F)(F)F)cc3)sc2n1,5.6% (inactive)
8,CC(=O)N1CCC(N(C(=O)Nc2ccc(Cl)cc2)C(C)C)CC1,-2.5% (inactive)
9,CCCS(=O)(=O)Nc1c(C(=O)O)[nH]c2ccccc12,8.6% (inactive)
10,COc1ccc(N(C(=O)c2snc(C(N)=O)c2N)C(C(=O)NC2CCCC2)c2ccco2)cc1OC (stereo unspecified),80.3% (active)
11,NC(N)=Nc1nc(-c2ccccc2)c2cc(Cl)ccc2n1,51.4% (active)
12,COc1ccc(-c2nnc3ccc(SCc4ccccc4)nn23)cc1,49.1% (active)
13,OC(CNCCc1ccc(Cl)cc1Cl)COc1ccccc1 (stereo unspecified),23% (inactive)
14,O=C(CCn1c(=O)oc2ccccc21)Nc1ccon1,-0.5% (inactive)
15,O=C(COC(=O)/C=C/c1nc2ccccc2s1)Nc1ccccc1Oc1ccccc1,-4.1% (inactive)
16,COC(=O)CNC(=O)c1cc(-c2ccncc2)nc2ccccc12,-0.6% (inactive)
17,CC(=O)Nc1cccc(NC(=O)c2ccc3c(c2)CCN3S(C)(=O)=O)c1,-2.7% (inactive)
18,C=CCN(CC=C)CCOc1ccccc1[N+](=O)[O-],3.5% (inactive)
19,O=C(Nc1nnc(-c2ccccc2)o1)c1cc(-c2cccs2)nc2ccccc12,-31.4% (inactive)
20,COCCCNC(=O)CC1C[C@H](C(=O)N2CCCCC2)[C@@]2(CCc3ccccc3)c3[nH]c4ccccc4c3CCN2C1=O (stereo partly specified),14% (inactive)
21,O=S(=O)(Cc1cc(Sc2ccccc2)nc(-c2ccccc2)n1)c1ccccc1,-3.4% (inactive)

row,SMILES,inhibition
1,C=CCn1c(Oc2ccc(C(=O)OC)cc2)nc2c1c(=O)n(C)c(=O)n2C,-13% (inactive)
2,CCOc1ccc(N(C(=O)c2snc(C(N)=O)c2N)C(C(=O)NCC2CCCO2)c2c[nH]c3ccccc23)cc1 (stereo unspecified),89.4% (active)
3,Cc1ccccc1-n1cc(CNC(=O)C2CCC(=O)N(C3CC3)C2)cn1 (stereo unspecified),8.4% (inactive)
4,COc1ccc(NC(=O)c2sc3nc(C)nc(N4CCN(c5ccccn5)CC4)c3c2C)c(OC)c1,5.6% (inactive)
5,COc1ccc(-n2nnnc2-c2nc3ccccc3s2)cc1,53.4% (active)
6,Cc1cccc(N2CCN(C(C)C(=O)N3CCc4ccccc43)CC2)c1C (stereo unspecified),-1.5% (inactive)
7,COc1ccc2sc(-c3ccccc3OC)c(-c3ccc(OCCN4CCCC4)cc3)c2c1,60.6% (active)
8,c1ccc(-c2ccc(OCCN3CCOCC3)cc2)cc1,7.7% (inactive)
9,CN(C)/C=C/c1c(C#N)c(=O)ncn1Cc1ccccc1,-4.7% (inactive)
10,O=C(NCCCN1CCOCC1)c1ccc2c(c1)N(Cc1cccc(F)c1)C(=O)c1ccccc1S2,13.3% (inactive)
11,O=C(Nc1cccc([N+](=O)[O-])c1)Nn1cnnc1,-5.5% (inactive)
12,CCOC(=O)CNC(=O)CN1C(=O)CCSc2ccccc21,8.8% (inactive)
13,COC(=O)c1ccc(CNC(=O)c2ccc3oc(C(C)C)nc3c2)cc1,-8.3% (inactive)
14,Cc1cc(C)n(CC(O)CN(c2ccccc2)S(=O)(=O)c2ccc3ccccc3c2)n1 (stereo unspecified),-8.5% (inactive)
15,COc1ccc(-c2sc3ccccc3c2-c2ccc(OCCN3CCOCC3)cc2)cc1,54.3% (active)
16,COc1cccc2sc3cc(NCC[C@@H]4CCCN4C)ccc3c(=O)c12,45.1% (active)
17,Cn1c(C(=O)NCCCN2CCN(c3cccc(Cl)c3)CC2)cc2c(=O)n(C)c3ccccc3c21,49.9% (active)
18,COc1ccccc1N1CCN(C(=O)c2cc(=O)c3cc(C)cc(C)c3o2)CC1,-5.8% (inactive)

# Source: PubChem BioAssay AID485273 (Sanford-Burnham Center for Chemical Genomics, 2010)
